Source: PubChem BioAssay
In the library only some 12% were active in any assay of this set; here they are far more common.
USP28 inh – inhibitors of human USP28 deubiquitinase; AID 1645857, 2021; Ubiquitin carboxyl-terminal hydrolase 28 (Homo sapiens), Q96RU2; purified USP28, Ub-rhodamine cleavage fluorescence, 30 min; inhibition, % at 25 µM; 3% of 47,000 active
OTUD3 inh – inhibitors of human OTUD3 deubiquitinase; purified OTUD3, Ub-rhodamine fluorescence, 2 h; inhibition, % at 25 µM; 0.7% of 47,000 active; AID 1645858, 2021
Target sequence (Q5T2D3 whole entry, looked up): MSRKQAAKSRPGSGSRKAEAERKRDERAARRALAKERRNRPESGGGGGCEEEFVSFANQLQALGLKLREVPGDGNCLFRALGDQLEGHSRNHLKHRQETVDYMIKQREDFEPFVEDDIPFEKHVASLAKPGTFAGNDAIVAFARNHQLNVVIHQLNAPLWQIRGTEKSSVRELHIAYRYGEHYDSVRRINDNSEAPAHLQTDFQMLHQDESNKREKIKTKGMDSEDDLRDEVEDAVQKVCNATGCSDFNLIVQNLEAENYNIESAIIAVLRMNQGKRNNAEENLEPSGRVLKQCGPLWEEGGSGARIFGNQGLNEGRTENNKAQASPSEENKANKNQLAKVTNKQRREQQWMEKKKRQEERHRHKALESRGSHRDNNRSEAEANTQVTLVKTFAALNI
USP17 inh – inhibitors of human USP17 deubiquitinase; Ubiquitin carboxyl-terminal hydrolase 17-like protein 5 (Homo sapiens), A8MUK1; purified USP17, Ub-rhodamine cleavage fluorescence, 3 h; inhibition, % at 50 µM; 6.5% of 47,000 active; AID 1645855, 2021
USP30 block – inhibitors of human USP30 deubiquitinase | Ubiquitin carboxyl-terminal hydrolase 30 (Homo sapiens), Q70CQ3 | inhibition, % at 25 µM | 5.3% of 47,000 active | AID 1645860, 2021 | purified USP30, Ub-rhodamine cleavage fluorescence
Starred values were filed as active, the others as inactive. Rule as the data show it: active = inhibition above about 30%; inactive = the rest.

What do the screens show for `O=C1CC(C(=O)Nc2cccc(Br)c2)c2ccc(F)cc2N1` (centres undefined)?
USP28 inh: 38.8*; OTUD3 inh: 9.7; USP17 inh: 11.2; USP30 block: 10.6

How did COc1ccc(Cl)cc1NC(=O)Cn1c(=O)cc(C)c2c(C)nn(-c3ccccc3)c21 do in these assays?
USP28 inh: 10.1; OTUD3 inh: 13.1; USP17 inh: 56.1*; USP30 block: 25.4

How did CN(C)S(=O)(=O)c1ccc(S(=O)(=O)NCCc2ccc3c(c2)OCO3)cc1 do in these assays?
USP28 inh: 19.4; OTUD3 inh: 12.3; USP17 inh: 16.2; USP30 block: 45.1*

How did O=C(NCCc1nc2ccccc2n1CCCOc1ccccc1Cl)C1CCCCC1 do in these assays?
USP28 inh: 23.9; OTUD3 inh: 33.2*; USP17 inh: 82.7*; USP30 block: 79.1*

How did O=C(NCc1cccc(Cl)c1)c1ccc(-c2nnc(-c3ccccc3)o2)cc1 do in these assays?
USP28 inh: 3.2; OTUD3 inh: 4.2; USP17 inh: 50.3*; USP30 block: 22.4

Results for CCSc1nnc(-c2cccc(NC(=O)c3ccccc3Cl)c2)n1C ?
USP28 inh: 23.5; OTUD3 inh: -7.9; USP17 inh: -20.5; USP30 block: 3.7

What do the screens show for `Cc1cc(C)c2cc(C(=O)NC3CCN(Cc4ccccc4)CC3)[nH]c2c1`?
USP28 inh: 14.2; OTUD3 inh: 5.4; USP17 inh: 23.3; USP30 block: 67.4*

How did O=c1c2ccccc2nc(N2CCN(Cc3ccccc3)CC2)n1-c1ccccc1 do in these assays?
USP28 inh: -12.7; OTUD3 inh: -2.8; USP17 inh: -18.9; USP30 block: 2.8

How did CCc1nc(SCc2ccccc2C)c2oc3ccccc3c2n1 do in these assays?
USP28 inh: 8.7; OTUD3 inh: 5.6; USP17 inh: 28.6; USP30 block: 32.0*

Results for Cc1ccc(CNC(=O)C2CC(=O)N(c3ccc(OCC(=O)Nc4ccc(C)cc4C)cc3)C2)cc1 (centres undefined) ?
USP28 inh: -3.8; OTUD3 inh: 13.5; USP17 inh: 0.3; USP30 block: -0.4

Results for Cc1ccccc1CNC(=O)C1CCCN(S(=O)(=O)N2CCOCC2)C1 (centres undefined) ?
USP28 inh: 6.6; OTUD3 inh: 4.1; USP17 inh: 6.1; USP30 block: 23.2

What do the screens show for `CCOc1c(C)cc(S(=O)(=O)Nc2ccc3c(c2)N(C(C)=O)CC3)cc1C`?
OTUD3 inh: -7.2; USP17 inh: 67.6*

Results for Cc1ccc(C(=O)/C=C/c2ccc3c(c2)OCCO3)c(OCc2ccccc2)c1 ?
USP28 inh: -64.5; OTUD3 inh: -36.5; USP30 block: -179.0

How did Cc1ccccc1NC(=O)c1c(C)sc2c(=O)n(C(C)C)cnc12 do in these assays?
USP28 inh: -8.4; OTUD3 inh: -10.0; USP17 inh: 31.9*; USP30 block: -19.9

How did Cc1cc(=O)[nH]c(Sc2c(-c3ccccc3)c3cc([N+](=O)[O-])ccc3[nH]c2=O)n1 do in these assays?
USP28 inh: 10.1; OTUD3 inh: -3.6; USP17 inh: 4.8; USP30 block: -83.2

How did Cc1ccc2[nH]c(=O)c(CN(CC3CCCO3)S(=O)(=O)c3ccccc3)cc2c1 (centres undefined) do in these assays?
USP28 inh: 14.9; OTUD3 inh: 20.6; USP17 inh: 52.9*; USP30 block: 36.5*

Results for CC(C)(C)OC(=O)NCc1ccc(C(=O)Nc2ccc(CN3CCOCC3)cc2)cc1 ?
USP28 inh: -8.8; OTUD3 inh: -9.2; USP17 inh: -6.4; USP30 block: -25.8

What do the screens show for `Cc1cccc(-c2nnn3c2nc(NCC2CCCO2)c2ccccc23)c1` (centres undefined)?
USP28 inh: 3.0; OTUD3 inh: 10.7; USP17 inh: 58.3*; USP30 block: 65.5*

How did COc1ccc(OC)c2c(C)cc(N3CCN(S(=O)(=O)c4ccc5c(c4)CCCN5S(C)(=O)=O)CC3)nc12 do in these assays?
USP28 inh: 44.3*; OTUD3 inh: 0.4; USP17 inh: 98.4*; USP30 block: 37.8*

Results for COc1ccc(S(=O)(=O)Nc2nc3ccccc3nc2NCc2ccccc2)cc1 ?
USP28 inh: -0.4; OTUD3 inh: -3.4; USP17 inh: 4.2; USP30 block: -13.3

How did CC(C)c1nc2sc3c(NCCN4CCOCC4)ncnc3c2c2c1CCC2 do in these assays?
USP28 inh: 34.6*; OTUD3 inh: 6.8; USP17 inh: 9.3; USP30 block: 6.3

Results for O=C(Nc1ccc(NS(=O)(=O)c2ccc3c4c(cccc24)CC3)cc1)c1ccccc1 ?
USP28 inh: 0.3; OTUD3 inh: 1.7; USP17 inh: 50.5*; USP30 block: -61.1

How did O=C(c1cccc2c1OCCO2)N1CCOCC1c1ccn[nH]1 (centres undefined) do in these assays?
USP28 inh: 13.6; OTUD3 inh: 20.0; USP17 inh: 10.8; USP30 block: 32.5*

How did COc1ccc(CNC(=O)Cn2cnc3ccccc32)cc1OC do in these assays?
USP28 inh: -5.7; OTUD3 inh: -3.9; USP17 inh: 1.0; USP30 block: -4.8

What do the screens show for `COCCNc1ccc(-c2nc(-c3ccccc3)no2)nn1`?
USP28 inh: 3.2; OTUD3 inh: 5.2; USP17 inh: 25.6; USP30 block: 1.6

What do the screens show for `O=C(NC[C@H]1OC[C@@H]2CCN(CC3CCOC3)C[C@@H]21)c1ccnnc1` (some centres undefined)?
USP28 inh: -21.9; OTUD3 inh: -11.5; USP17 inh: -13.5; USP30 block: -18.0

How did CC(OC(=O)c1ccc2c(c1)OCCO2)C(=O)NCC1CCCCC1 (centres undefined) do in these assays?
USP28 inh: 21.8; OTUD3 inh: 8.7; USP17 inh: 28.9; USP30 block: 53.1*

How did CCc1nc(-c2ccc3c(c2)nnn3CCN2CCCCC2)no1 do in these assays?
USP28 inh: -0.1; OTUD3 inh: -2.0; USP17 inh: -1.2; USP30 block: -13.7

What do the screens show for `CS(=O)(=O)N(CC(=O)Nc1ccc(S(=O)(=O)N2CCOCC2)cc1)c1cccc([N+](=O)[O-])c1`?
USP28 inh: -6.2; OTUD3 inh: -5.9; USP17 inh: -36.3; USP30 block: -0.1

How did CCc1nc2sc(C(C)C)nn2c1S(=O)(=O)N1CCCCCC1 do in these assays?
USP28 inh: 10.2; OTUD3 inh: 15.5; USP17 inh: -30.5; USP30 block: 35.6*

What do the screens show for `COCCn1c(C)cc(C(=O)CSc2ccc(Cl)cc2)c1C`?
USP28 inh: 30.1*; OTUD3 inh: 7.6; USP17 inh: 20.3; USP30 block: -13.0

Results for COC(=O)c1ccccc1NC(=O)c1sccc1Oc1ccc(F)cc1[N+](=O)[O-] ?
USP28 inh: 6.8; OTUD3 inh: 14.5; USP17 inh: 12.1; USP30 block: 19.1

Results for COc1ccc(C(=O)Nc2cc(F)c3[nH]c(=O)ccc3c2)cc1 ?
USP28 inh: 28.9; OTUD3 inh: 16.7; USP17 inh: 38.8*; USP30 block: 35.0*

How did Cc1noc(COC2CCN(S(=O)(=O)c3ccccc3)CC2)n1 do in these assays?
USP28 inh: 1.5; OTUD3 inh: 7.5; USP17 inh: -1.3; USP30 block: 15.9
